# Assay outcomes from PubChem.
# An excerpt weighted towards active compounds, which were near 21% of everything screened.
# TDP1 cell CPT: qHTS for Inhibitors of human tyrosyl-DNA phosphodiesterase 1 (TDP1): qHTS in cells in presence of CPT. chicken DT40 Tdp1-/-;hTDP1 cells + 20 nM CPT, ATP luminescence, 48 h. Potency, µM (titrated, usually from 46.2 µM), hits mostly inhibitors. AID 686979, 2013. 12% of 420,000 active; note: nearly all actives have a fitted effect of over 55% in size
#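 Chicken DT40 Tdp1-/- cells complemented with human TDP1, 400 cells/well, exposed to compounds plus 20 nM camptothecin for at least 48 h at 37 C; viability read as ATP content by CellTiter-Glo luminescence.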
# IL1B secr inh: qHTS for Inhibitors of Inflammasome Signaling: IL-1-beta AlphaLISA Primary Screen. THP-1 LPS/ATP IL-1B secretion, AlphaLISA, 16 h; hits give low values. AID 743279, 2014. 4.7% of 360,000 active. activity change, % at 57.5 µM; in the data active = activity change below about -50%; inconclusive = mostly about -30% to -49%
#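 THP-1 cells pretreated 1 hr with compounds (up to 57.5 uM final), then stimulated with LPS (250 ng/mL final) plus ATP (1.25 mM final); secreted IL-1B measured by AlphaLISA after 16 hr, decreased signal indicating inhibition.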
# DRD3 antagonist: qHTS of D3 Dopamine Receptor Antagonist: qHTS; D(3) dopamine receptor (Homo sapiens), P35462; D3R cells, DiscoveRx beta-arrestin luminescence, antagonist mode; hits give low values; max response, negative = inhibition, %; 2.5% of 360,000 active; in the data active = max response below about -50%; inconclusive = no clear call, values can overlap the other calls
#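 Cells plated overnight at 1500 cells/well, then exposed to library compounds with dopamine controls for 90 minutes at 37 degrees C. DiscoveRx reagent added for 30–60 minutes at room temperature; luminescence read, quantitative HTS format.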
# D3 ag: qHTS of D3 Dopamine Receptor Agonist: qHTS. D(3) dopamine receptor (Homo sapiens), P35462. D3R DiscoveRx beta-arrestin cells, luminescence, 90 min. max activation, %. 0.58% of 410,000 active; in the data active = max activation above about 30%
#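 Agonist-mode cell screen: cells plated at 1500/well and incubated overnight at 37 °C, then exposed to library compounds for 90 min at 37 °C. Detection reagent was added for 30–60 min at room temperature, and luminescence was read.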
# DT40 TDP1 no CPT: qHTS for Inhibitors of human tyrosyl-DNA phosphodiesterase 1 (TDP1): qHTS in cells in absence of CPT | DT40 Tdp1-/- hTDP1 cells, no CPT, ATP luminescence, 48 h | Potency, µM (doses to about 46.2 µM), actives largely listed as inhibitors | 15% of 420,000 active | AID 686978, 2013; note: nearly all actives have a fitted effect of over 55% in size
#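 Seeded 400 DT40-hTDP1 cells/well (vehicle DMSO, no 20 nM CPT); pinned compounds; ≥48 hr at 37 °C; CellTiter-Glo luminescence as viability measure.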
# ClpP mod: qHTS Assay for Activators of ClpP. ATP-dependent Clp protease proteolytic subunit (Bacillus subtilis (strain 168)), P80244. purified B. subtilis ClpP, FRET peptide cleavage, 20 min. Potency, µM (highest dose often 57.5 µM). 1.9% of 340,000 active. AID 651965, 2013; active = well fitted falling curve with a large enough effect; inconclusive = small, poorly fitted or top-dose-only effect; inactive = no such curve, though single readings can be large or run the other way; note: the source files actives as falling curves though it sought activators and does not explain the sign; nearly all actives have a fitted effect of over 65% in size
#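 FRET quenching reversal measured ClpP activation: 10 microg/mL B. subtilis ClpP at pH 8 with the FRET-FV decapeptide, read at 430 nm after 320 nm excitation. The 20-min minus 0-min signal was scaled between DMSO/no-enzyme wells and ADEP (5.8 microM final).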
# Hits are given with their value; - = inactive; ? = inconclusive; . = no result given; ! = not confirmed by another sample. Unless noted, calls come from the whole dose curve; as a rule, active = well fitted inhibition curve with a large enough effect; inconclusive = small, poorly fitted or top-dose-only effect; inactive = flat fitted curve, though single readings scatter.
SMILES,TDP1 cell CPT,IL1B secr inh,DRD3 antagonist,D3 ag,DT40 TDP1 no CPT,ClpP mod
O=P(O)(O)CN1CCNCCN(CP(=O)(O)O)CCNCC1,6.5µM,-,-,-,6.5µM,-
COc1ccccc1CCNC1C2CC3CC(C2)CC1C3 (stereo unspecified),-,-,-,-,?,-
COC(=O)C1=C(c2ccc(OCc3ccccc3)cc2)C[C@@H]2CC[C@H]1N2C(=O)NCCc1ccc(F)cc1,21µM,-,-,-,?,-
O=C1NC(=O)N(CCc2ccc(F)cc2)C(=O)/C1=C/c1cccs1,16µM,-97,-,-,16µM,-
COc1ccccc1CNc1nc(NCc2ccccc2SC)c2sccc2n1,6.51µM,-98.8,-,-,6.51µM,?
Cn1cc(/C=C(\C(=O)O)C(C(=O)O)=C2CCCCC2)c2ccccc21,23µM,-,-,-,15µM,.
Cc1ccc(Cl)cc1N1CCN(C(=O)C2CCN(S(=O)(=O)c3ccc4c(c3)oc(=O)n4C)CC2)CC1,1.2µM,.,.,-,0.73µM,-
COc1ccc(-n2c(-c3ccccc3[N+](=O)[O-])nc3ccccc3c2=O)cc1,23.1µM,-,-,-,14.6µM,.
CCCC(=O)NC(Oc1ccccc1Cl)C(Cl)(Cl)Cl (stereo unspecified),-,-,-,-,-,-
CCc1ccc(C2C(C(=O)Nc3ccccc3OC)=C(C)Nc3nc(SCc4ccccc4)nn32)cc1 (stereo unspecified),4.1µM,.,.,-,3.7µM,-
CC(C)C(=O)Nc1ccc(C(=O)NCc2cccnc2)cc1,?,-,-,-,?,-
COC(=O)[C@@]1(C#N)[C@@H]2C=CC(C(C)=O)=CN2[C@@H](C(N)=O)[C@@H]1c1ccc(F)cc1,-,-,-,-,?,.
Cn1ccc(NC(=O)CCl)n1,?,-102,-,-,?,.
N#CC1=C(N)Oc2c(c(=O)oc3ccccc23)C1c1ccc(OC(=O)N2CCOCC2)cc1 (stereo unspecified),-,-,-,-,-,.
C=CC1CN2CCC1CC2[C@@H](OC(=O)c1ccc(OC)cc1)c1ccnc2ccccc12 (stereo partly specified),?,?,-,-,?,-
CN1CC[C@@]2(CCCN(C(=O)c3ccco3)C2)C1,-,.,.,.,-,.
CCOC(=O)CCCCCNC(=O)c1c(O)[nH]c(=O)[nH]c1=O,-,-,-,-,-,-
Cc1ccc(-n2c(/C=C/c3ccc(Br)s3)nc3ccccc3c2=O)cc1,23µM,.,.,-,21µM,-
COCCCN1Cc2ccccc2C1=N,-,-,-,-,-,-
CCC(=NCCc1c[nH]c2ccccc12)c1c(O)n(C)c(=O)n(C)c1=O,4µM,?,-,65,6.3µM,-
O=C(CNC(=O)OCc1ccccc1)Nc1ccc(Br)cc1C(=O)c1ccccc1,?,?,-,-,?,-
Cc1nn(Cc2ccccc2)c(C)c1C(=O)OCC(=O)Nc1cccc(S(N)(=O)=O)c1,-,-,-,-,-,.
CCCc1cc(=O)oc2cc(OCC(=O)N3C[C@H]4C[C@@H](C3)c3cccc(=O)n3C4)ccc12,-,-,-,-,-,-
NC(=O)c1ccsc1NC(=O)COC(=O)Cc1ccccc1,-,-,-,-,?,-
COc1ccc2c(c1)c(C(=O)CN1CCC3(CC1)OCCO3)c(C)n2Cc1ccccc1,-,-,-,-,-,-
SMILES,TDP1 cell CPT,IL1B secr inh,DRD3 antagonist,D3 ag,DT40 TDP1 no CPT,ClpP mod
N#Cc1ccc(NC(=O)CN2CCN(C(=O)c3cccs3)CC2)cc1Cl,?,-,-,-,16µM,-
Cc1cc(N(CCCl)CCCl)ccc1C=NNC(=O)c1cccnc1,10.3µM,-,-,-,?,.
O=C1C(Cl)=CC(=Nc2ccc(O)cc2)C=C1Cl,1.3µM,?,?,-,2.6µM,-
CN(C[C@H](Cc1ccccc1)N(C[C@H](Cc1ccccc1)N(CC1(c2ccccc2)CC1)N=O)N=O)N=O,?,-,-,-,18µM,-
COc1c(C=C2C(=O)NC(=O)NC2=O)c(CCN(C)C(=O)c2ccccc2)cc2c1OCO2,-,-,-,-,-,-
CCCNC(=O)N1[C@H]2CC[C@@H]1C(C(=O)OC)=C(c1ccc(F)cc1F)C2,?,-,-,-,?,-
O=C(O[C@H]1CN2CCC1CC2)N1CCc2ccccc2[C@@H]1c1ccccc1,?,.,.,-,21.1µM,.
CC1CC(OP(O)(=S)c2ccc(N(C)C)cc2NC(=O)c2cccs2)CC(C)(C)C1 (stereo unspecified),?,-,-,-,?,.
COP(=O)(NC(C)=O)SC (stereo unspecified),-,-,-,-,-,-
COc1cccc(NC(=O)[C@@H](NC(=O)N2C[C@H]3C[C@@H](C2)c2cccc(=O)n2C3)C(C)C)c1,-,-,-,-,-,-
ClCCN(CCCl)c1ccc(C=NNc2ncccn2)cc1,4.6µM,-,-,-,5.2µM,.
C#C[C@]1(O)CCC2C3C(CC[C@@]21C)[C@@]1(C)CC[C@@H](O)CC1=C[C@H]3O (stereo partly specified),?,-,-,-,23µM,-
CC(C)Oc1ccc(CCN)cc1Cl,5.2µM,-,-,-,5.8µM,-
COc1ccc([N+](=O)[O-])cc1N=Cc1c(O)n(CCc2ccccc2)c(=O)n(C(C)C)c1=O,?,-,-,-,16µM,.
Brc1ccc2[nH]cc(/C=N/N3CCCCC3)c2c1,?,-64.6,-,-,14.6µM,-
CCn1c(O)c(N=Nc2cccc(S(=O)(=O)N3CCOCC3)c2)c(=O)n(CC)c1=S,-,?,-,-,-,-
CN1CCN(C(=O)Cc2nc3ccccc3[nH]2)CC1,-,-,-,-,-,?
Cc1ccc(-c2nc3ccccc3c(=O)n2-c2ccncc2)cc1,-,-,-,-,?,-
CC(Cc1cccs1)NCc1ccccc1 (stereo unspecified),-,-,-,-,-,-
CC(=O)C1C(N2CC2)CC2C3CC=C4CC(O)CCC4(C)C3CCC21C (stereo unspecified),1.8µM,-51,?,-,5.8µM,.
CC(C)[N+](C)(CCC(C(N)=O)(c1ccccc1)c1ccccc1)C(C)C,7.3µM!,-,-,-,9.2µM!,-
CCC1(C)CC(C(N)=S)CCO1 (stereo unspecified),18.4µM,-,-,-,20.6µM,-
